Source: PubChem BioAssay
Unmarked numbers belong to inactive results. Cut-off read from the data, not from the text of the source: active = inhibition above about 31%; inactive = the rest.

experiment: yeast transport mutant growth inhibition pilot in 384-well plates, post-Golgi transport modulator project (AID 636); details: absorbance 615 nm, about 18 h, hits give high values

| Compound | inhibition [%] |
| --- | --- |
| CCOC(=O)N1CCC(NC(=O)CCc2c(C)nc3c(c(C)nn3C(C)(C)C)c2C)CC1 | -4.61 |
| Cc1cc2nc(C3CCN(CC4COc5ccccc5O4)CC3)[nH]c2cc1C (stereo not given) | -3.03 |
| CNC(=O)Nc1cccc(C(F)(F)F)c1 | -4.08 |
| COc1ccccc1C1CC(c2ccc(C)cc2)Nc2ncnn21 (stereo not given) | 4.67 |
| CCCn1c2ccccc2c2nnc(SCC(=O)OCC)nc21 | -0.66 |
| Cc1nnc2ccc(N3CCN(c4cccc(C(F)(F)F)c4)CC3)nn12 | -0.53 |
| O=C(Cn1ccc2ccccc2c1=O)NCCC(=O)NC1CCN(Cc2ccccc2)CC1 | 3.29 |
| Cc1nc(SCC(=O)Nc2ccccc2C(F)(F)F)c2c(=O)n(C)c(=O)n(C)c2n1 | -3.87 |
| CCOC(=O)N1CCC(NC(=O)CSCc2nc(-c3cccc(OC)c3)oc2C)CC1 | -2 |
| COc1cc(C(=O)N2CCC(c3nc(-c4cccnc4)no3)CC2)cc(OC)c1OC | -2.16 |
| O=C(Nc1ccc2c(c1)OCCO2)c1ccco1 | 2.47 |
| CCOC(=O)c1cnc(-n2nc(C)cc2C)nc1Nc1cccc(C(C)=O)c1 | 1.32 |
| O=c1[nH]cnc2c1nc(SCc1ccccc1)n2C1OC(CO)C(O)C1O (stereo not given) | -5.54 |
| COc1ccc(CCn2c(-c3ccco3)nc3nc4ccccc4nc32)cc1 | -1.62 |
| O=S(=O)(c1ccc(-c2csc(-c3cccnc3)n2)cc1)N1CCCCC1 | 0 |
| CCCOc1nc(N)c(C#N)c(-c2ccccc2F)c1C#N | -2.53 |
| COc1cc(OC)c(OC)cc1CN(C)CCc1ccccn1 | -1.79 |
| CCOC(=O)c1c(-c2cccs2)csc1NC(=O)CCCC(=O)O | -5.79 |
| Cc1cccc(-c2c3c(=O)n(C)c(=O)n(C)c3cn2-c2ccc(O)cc2)c1 | -3.11 |
| CCN(C(=O)CCc1nc(-c2ccccc2F)no1)c1cc(OC)ccc1OC | 1.71 |

| Compound | inhibition [%] |
| --- | --- |
| CCc1nc(SCC(=O)Nc2nccs2)c2oc3ccccc3c2n1 | -7.43 |
| Cc1c(C#N)sc2nc(-c3ccccc3)nc(N3CCCC3)c12 | -3.59 |
| Cc1cccc(N=C2NC(=O)CS2)c1C | 0.4 |
| COCCNC(=O)c1ccc2c(c1)nc(C)n2-c1cccc(F)c1 | -0.92 |
| CCOC(=O)c1[nH]c2ccc(C)cc2c1N=C(C)N(C)C | -0.66 |
| COc1ccc2nc(N3CCC(C)CC3)c(C#N)cc2c1 | -5.33 |
| Cc1ccccc1NS(=O)(=O)c1cc(S(C)(=O)=O)ccc1Cl | -2.4 |
| Cc1cc(C)c2c(N)c(C(=O)N3CCN(c4ncccn4)CC3)sc2n1 | -5.53 |
| Cc1cc(C)n2nc3nc(N4CCCCC4)nc(-c4ccco4)c3c2n1 | -4.53 |
| O=C(O)c1cc(=O)cc(C(=O)O)[nH]1 | 0 |
| COc1ccc(NC(C)=O)cc1NC(=O)CN1CCN(c2ccccn2)CC1 | -1.87 |
| CCOC(=O)c1cccc(NC(=O)CS(=O)(=O)Cc2nc(-c3cccc(OC)c3)oc2C)c1 | -7.87 |
| O=C(CCc1nc2ccccc2s1)OCC(=O)N1CCN(C(=O)c2ccco2)CC1 | -5.41 |
| Cc1ccccc1CS(=O)(=O)Cc1ccc(C(=O)NCCCN2CCOCC2)o1 | -0.39 |
| CCOC(=O)c1cccc(NC(=O)Cn2cnc3c2c(=O)n(C)c(=O)n3C)c1 | -2.97 |
| O=C(Nc1ccon1)c1csc2c1CCCC2 | -5.66 |
| CC(C)(C)n1ncc2c(=O)n(CC(=O)NCCc3ccccc3)cnc21 | 0.92 |
| Cc1cccc2sc(NC(=O)CN(C)S(=O)(=O)c3cccs3)nc12 | 0.39 |
| CCOC(=O)c1cccc(NC(=O)CSc2nnc(C3CCCCC3)n2C)c1 | -6.22 |
| CCCc1nnc2n1N=C(c1ccc(OC)c(OC)c1)CS2 | -5.33 |
